Measurements as given in the supplement of paper PMC7858590.

test system: human monocyte-derived macrophages (polarized); test: cell shape (eccentricity) Z-score vs DMSO control; higher = more elongated, M2-like morphology; conditions: 5 µM; 24 h; macrophage state: M1-polarized (IFNg + TNFa), cytokines present during treatment
Method: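 Primary-screen hits were rescreened on polarized hMDMs with the differentiating cytokines (IL-4 + IL-13 or IFNg + TNFa) kept in the medium during treatment with compound at 5 uM for 24 h. The eccentricity Z-score vs DMSO wells is averaged over experiments.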

Question: For `CC[C@@H]1C(=O)N(C)c2cnc(Nc3ccc(C(=O)NC4CCN(C)CC4)cc3OC)nc2N1C1CCCC1`, which “cell shape (Z-score)” value is on record?
Answer: -1.93

Question: How did the “cell shape (Z-score)” value turn out when `Nc1nc2ccc(OC(F)(F)F)cc2s1` was run?
Answer: -5.46

Question: Which “cell shape (Z-score)” value does the source give for `CC1(C)CC[C@]2(C(=O)O)CC[C@]3(C)C(=CCC4[C@@]5(C)CC[C@@H](O)C(C)(C)C5CC[C@]43C)C2C1` (some centres not stated) here?
Answer: -1.9

Question: How did the “cell shape (Z-score)” value turn out when `CC(C(=O)Nc1cccc(/N=C/c2c(O)ccc3ccccc23)c1)c1ccccc1` (configuration not stated) was run?
Answer: 3.72

Question: `CC(NCCC(c1ccccc1)c1ccccc1)c1ccccc1` (configuration not stated) was tested. Which “cell shape (Z-score)” value did it give?
Answer: -8.8

Question: How did the “cell shape (Z-score)” value turn out when `CCC1(C)CC(=O)NC1=O` (configuration not stated) was run?
Answer: -7.19

Question: Which “cell shape (Z-score)” value does the source give for `C[C@@H](N)[C@H]1CC[C@H](C(=O)Nc2ccncc2)CC1` here?
Answer: 5.7

Question: How did the “cell shape (Z-score)” value turn out when `O=C(CCc1ccc(O)cc1)c1c(O)cc(O)cc1O` was run?
Answer: -3.42

Question: Which “cell shape (Z-score)” value does the source give for `O=C(NCCN1CCCCC1)c1ccc(I)cc1` here?
Answer: 6.46

Question: Which “cell shape (Z-score)” value does the source give for `CC1=C(/C=C/C(C)=C/C=C/C(C)=C/C(=O)O)C(C)(C)CCC1` here?
Answer: 7.03

Question: Which “cell shape (Z-score)” value does the source give for `Nc1nc2c(ncn2COCCO)c(=O)[nH]1` here?
Answer: -5.79

Question: With `CC[C@H]1OC(=O)[C@H](C)[C@@H](O[C@H]2C[C@@](C)(OC)[C@@H](O)[C@H](C)O2)[C@H](C)[C@@H](O[C@@H]2O[C@H](C)C[C@H](N(C)C)[C@H]2O)[C@](C)(O)C[C@@H](C)C(=O)[C@H](C)[C@@H](O)[C@]1(C)O` as the compound, how does the “cell shape (Z-score)” value read?
Answer: -5.37

Question: For `NC(N)=NCCNS(=O)(=O)c1cccc2cnccc12`, which “cell shape (Z-score)” value is on record?
Answer: -4.47

Question: `CC1=C(/C=C/C(C)=C/C=C/C(C)=C/CO)C(C)(C)CCC1` was tested. Which “cell shape (Z-score)” value did it give?
Answer: 7.5

Question: How did the “cell shape (Z-score)” value turn out when `C[C@H]1[C@H](NC(=O)/C(=N\OC(C)(C)C(=O)O)c2csc(N)n2)C(=O)N1S(=O)(=O)O` was run?
Answer: 0.443

Question: With `O=Nc1c(-c2c(O)[nH]c3cc(Br)ccc23)[nH]c2ccccc12` as the compound, how does the “cell shape (Z-score)” value read?
Answer: -13.2

Question: For `CCCCCCOc1ccccc1C(N)=O`, which “cell shape (Z-score)” value is on record?
Answer: 3.38

Question: `COc1c(OC)c2occc2c2oc(=O)ccc12` was tested. Which “cell shape (Z-score)” value did it give?
Answer: -1.24

Question: Which “cell shape (Z-score)” value does the source give for `O=c1cc(-c2ccc(O)cc2)oc2cc(O)cc(O)c12` here?
Answer: 0.0357

Question: How did the “cell shape (Z-score)” value turn out when `O=C(OC1C=C(CO)C2C(OC3OC(CO)C(O)C(O)C3O)OC=CC12O)c1ccc(O)cc1` (configuration not stated) was run?
Answer: 3.32

Question: For `COc1cccc(NC(=O)/C=C/c2ccc(Cl)cc2)c1`, which “cell shape (Z-score)” value is on record?
Answer: 4.58

Question: For `COc1cc(OC)c(/C=C/S(=O)(=O)Cc2ccc(OC)c(NCC(=O)O)c2)c(OC)c1`, which “cell shape (Z-score)” value is on record?
Answer: -2.86

Question: Which “cell shape (Z-score)” value does the source give for `CC(C)(C)OC(=O)Nc1ccc(-c2cc(C(=O)NCCCCCCC(=O)NO)no2)cc1` here?
Answer: -0.14

Question: How did the “cell shape (Z-score)” value turn out when `Nc1nc(Nc2ccccc2)nc2c1ncn2C1OC(CO)C(O)C1O` (configuration not stated) was run?
Answer: 2.02

Question: With `[O-][NH2+]c1ccc(O)c2ncccc12` as the compound, how does the “cell shape (Z-score)” value read?
Answer: -6.06

Question: `O=C(/C=C/c1ccccc1)c1ccc(O)cc1` was tested. Which “cell shape (Z-score)” value did it give?
Answer: 8.35

Question: With `Cc1ccc(C(=O)Nc2ccc(S(=O)(=O)O)c3cc(S(=O)(=O)O)cc(S(=O)(=O)O)c23)cc1NC(=O)c1cccc(NC(=O)Nc2cccc(C(=O)Nc3cc(C(=O)Nc4ccc(S(=O)(=O)O)c5cc(S(=O)(=O)O)cc(S(=O)(=O)O)c45)ccc3C)c2)c1` as the compound, how does the “cell shape (Z-score)” value read?
Answer: 6.07
